Results: PubChem BioAssay (NCI)
“And” between values parts separate entries of the source, which are not always exact repeats. Equal values may be shown once. Compounds without any hit were thinned out: in the full panel of roughly 83,000, 20% have a hit.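 Single-dose data. Exposure time 48 hours. Values below 10 considered active.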 The source made the active and inactive calls.

Assays:
Test in all cases: NCI-60 one-dose screen, 48 h (100 = growth as untreated, 0 = no growth, -100 = all killed)
[1] = system: NCI-H23 lung; settings: 10 µM
[2] = system: NCI-H226 lung; settings: 10 µM
[3] = system: NCI-H322M lung; settings: 10 µM
[4] = system: HOP-62 NSCLC; settings: 10 µM
[5] = system: NCI-H460 lung; settings: 10 µM
[6] = system: HOP-92 NSCLC; settings: 10 µM
[7] = system: NCI-H522 lung; settings: 10 µM unless noted
[8] = system: A549/ATCC NSCLC; settings: 10 µM
[9] = system: 786-0 renal; settings: 10 µM
[10] = system: COLO 205 colon; settings: 10 µM
[11] = system: DU-145 prostate; settings: 10 µM unless noted
[12] = system: K-562 leukemia; settings: 10 µM
[13] = system: MALME-3M melanoma; settings: 10 µM
[14] = system: MDA-MB-231 breast; settings: 10 µM
[15] = system: RXF 393 renal; settings: 10 µM unless noted
[16] = system: SF-268 CNS; settings: 10 µM
[17] = system: SF-295 CNS; settings: 10 µM
[18] = system: SF-539 CNS; settings: 10 µM
[19] = system: UACC-257 melanoma; settings: 10 µM
[20] = system: M14 melanoma; settings: 10 µM

SMILES	growth [1]	growth [2]	growth [3]	growth [4]	growth [5]	growth [6]	growth [7]	growth [8]	growth [9]	growth [10]	growth [11]	growth [12]	growth [13]	growth [14]	growth [15]	growth [16]	growth [17]	growth [18]	growth [19]	growth [20]
O=C1NC(=O)c2cc([N+](=O)[O-])ccc21	105% (inactive)	97.7% (inactive)	99% (inactive)	101% (inactive)	105% (inactive)	82.3% (inactive)	102% (inactive)	107% (inactive)	112% (inactive)	111% (inactive)	112% (inactive)	119% (inactive)	106% (inactive)	107% (inactive)	108% (inactive)	106% (inactive)	101% (inactive)	101% (inactive)	104% (inactive)	118% (inactive)
COc1cccc2c1C(=O)c1c(O)c3c(c(O)c1C2=O)C[C@@](O)(C(C)=O)C[C@@H]3OC1CC(N)C(O)C(C)O1 (some centres undefined)	-40.5% (active)	-6.94% (active)	3.64% (active)	-26.1% (active)	-25.3% (active)	-25.2% (active)	-52% (active)	-29.9% (active)	-18.5% (active)	-54.3% (active)	-11.4% (active)	-49.5% (active)	-77.1% (active)	-17.9% (active)	-46.9% (active)	-14.5% (active)	-26.9% (active)	-70.9% (active)	-33.3% (active)	–
Clc1cc(Cl)c(Cl)nn1	105% (inactive)	99.8% (inactive)	109% (inactive)	94.2% (inactive)	99% (inactive)	91.9% (inactive)	80.7% (inactive)	57.9% (inactive)	99.4% (inactive)	120% (inactive)	115% (inactive)	106% (inactive)	109% (inactive)	105% (inactive)	122% (inactive)	101% (inactive)	107% (inactive)	100% (inactive)	70.4% (inactive)	93% (inactive)
CC(=O)OCC(OC(C)=O)C(OC(C)=O)C(OC(C)=O)C(OC(C)=O)C(/C=N/Nc1ccccc1)=N/Nc1ccccc1 (centres undefined)	79.9% (inactive)	72.7% (inactive)	65% (inactive)	66.8% (inactive)	65.2% (inactive)	79.5% (inactive)	40.6% (inactive)	60.9% (inactive)	63.6% (inactive)	97.1% (inactive)	78.4% (inactive)	22.4% (inactive)	84.5% (inactive)	58.8% (inactive)	77% (inactive)	71.5% (inactive)	46.6% (inactive)	89.9% (inactive)	82.3% (inactive)	82.3% (inactive)
O=C(/C=C/c1cccnc1)c1ccccc1	96.6% (inactive)	96.6% (inactive)	113% (inactive)	108% (inactive)	87.6% (inactive)	84% (inactive)	-44.2% (active)	99.3% (inactive)	93.7% (inactive)	101% (inactive)	105% (inactive)	28.9% (inactive)	94.2% (inactive)	116% (inactive)	112% (inactive)	100% (inactive)	112% (inactive)	96.2% (inactive)	93.5% (inactive)	88.6% (inactive)
CCCCCCCCCCCCSC(=NC)NC	35.4% (inactive) and 54.9% (inactive)	66.3% (inactive) and 79.1% (inactive)	52.8% (inactive) and 95.6% (inactive)	76.3% (inactive) and 87.2% (inactive)	4.19% (active) and 42.7% (inactive)	-1.15% (active) and 36% (inactive)	57.7% (inactive) and 85% (inactive)	64.4% (inactive) and 87.7% (inactive)	-23.8% (active) and 62.9% (inactive)	-85.4% (active) and -86.3% (active)	41.3% (inactive) and 75.6% (inactive)	3.08% (active) and 2.7% (active)	40% (inactive) and 72.8% (inactive)	-28.3% (active) and 40.4% (inactive)	40.9% (inactive) and 70.6% (inactive)	40.9% (inactive) and 74.9% (inactive)	4.6% (active) and 65% (inactive)	29.3% (inactive) and 55.4% (inactive)	66.4% (inactive) and 98.2% (inactive)	-19.2% (active) and 60.6% (inactive)
